This is a sample that favours compounds with a hit; in the whole collection about 4.6% have one here.
TRHR ag = activates the human TRH receptor. P34981. TRHR cells, calcium flux fluo-8, FDSS agonist mode. activation, % at 2 µM. hit rate 0.18% among 360,000. AID 493084; note: 0% is about no effect
Target sequence (P34981 whole entry, looked up): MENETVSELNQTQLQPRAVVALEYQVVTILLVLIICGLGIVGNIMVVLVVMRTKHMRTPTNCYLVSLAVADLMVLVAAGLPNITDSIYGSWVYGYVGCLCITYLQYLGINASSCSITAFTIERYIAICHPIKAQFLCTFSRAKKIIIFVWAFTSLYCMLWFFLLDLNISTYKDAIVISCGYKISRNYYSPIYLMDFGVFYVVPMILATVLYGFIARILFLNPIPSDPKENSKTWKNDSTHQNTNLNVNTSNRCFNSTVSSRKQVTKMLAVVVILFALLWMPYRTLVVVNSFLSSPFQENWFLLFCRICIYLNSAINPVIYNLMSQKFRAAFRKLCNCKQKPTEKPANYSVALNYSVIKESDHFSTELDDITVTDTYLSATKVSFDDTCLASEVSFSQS
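Steps: seed TRHR cells overnight; add fluo-8 no-wash Ca dye, RT 30 min–1.5 h; record 10 s baseline; pin-transfer compounds; monitor fluorescence 1 cycle/s for the agonist window. Calcium increases flag candidate agonists.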
D1 antagonist = antagonists of human D1 dopamine receptor | P21728 | HEK293 TREx D1 cells, calcium flux, dopamine EC80; stronger effect = lower value | activity change, negative = inhibition, % at 10 µM | hit rate 3.2% among 360,000; in the data active = activity change below about -30%; note: % is set by controls: 0 for no effect and ±100 for the full control effect
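Calcium flux readout: force-coupled, inducible Hek293 Trex D1 line, cells induced overnight at 30 C with tetracycline, dye-loaded 30–90 min at RT. Antagonism scored against EC80 dopamine challenge given 180 s after compound.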
D1 potentiator = human D1 dopamine receptor positive modulation. HEK293 TREx D1 cells, calcium flux, dopamine EC20 potentiation. potentiation, % at 10 µM. hit rate 0.036% among 360,000. AID 504651; in the data active = potentiation above about 30%; note: 0% is about no effect
Epigenetic reg = regulators of epigenetic silencing causing reporter derepression in mouse cells; Potency, µM (top dose mostly 53.9 µM), without a hit: at the top dose GFP activation, actives largely listed as activators; murine LDR cells, GFP reporter derepression, 30 h; AID 1865; hit rate 0.2% among 280,000; active = well fitted activation curve with a large enough effect; inconclusive = small, poorly fitted or top-dose-only effect; note: potency is the fitted concentration of half-maximal effect; % of control where 0% means no effect; nearly all actives have a fitted effect of over 60% in size
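Reporter derepression read as number of fluorescent GFP-positive objects, 20-120 um in size, counted by laser-scanning cytometer. Mouse LDR line with an epigenetically silenced CMV-GFP locus; compound incubation 30 h, 37 C.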
TRHR enhancer = TRH receptor (human) allosteric enhancement; hit rate 0.66% among 360,000; TRHR cells, fluo-8 calcium fluorescence, EC20 TRH enhancement; P34981; enhancement, % at 2 µM; AID 493056; in the data active = enhancement above about 30%; note: 0% is about no effect
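TRHR-expressing cells loaded with fluo-8 calcium dye were read kinetically (ex 480/em 530) during compound addition, then stimulated with an EC20 of TRH (10 nM final). Enhancement of the Gq-mediated intracellular calcium response was scored.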
D1 agonist = activates the human D1 dopamine receptor; HEK293 T-REx D1 cells, calcium flux, agonist mode; P21728; hit rate 1% among 360,000; activation, % at 2 µM; note: 0% is about no effect
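Tetracycline-induced HEK293 TREx D1 cells, force-coupled to calcium signalling, were dye-loaded with a no-wash calcium kit. Compound was pin-added after a 10 s baseline. Fluorescence was read kinetically at 1 cycle/s for 180 s, with calcium rises flagged as agonism.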
Active calls of the source: *; ? = inconclusive; / = no result given. Cut-off read from the data, not from the text of the source, unless noted: active = activation above about 30%; inactive = the rest.

SMILES	TRHR ag	D1 antagonist	D1 potentiator	Epigenetic reg	TRHR enhancer	D1 agonist
COc1ccc(C(=O)CN2CCN(S(=O)(=O)c3ccc(C(C)C)cc3)CC2)cc1	0	-29	-5	-1%	1	-1
Cc1ccc(C(C)C)c(OCCCNCc2cccnc2)c1	0	-21	-4	-6%	4	10
Cc1cc(-c2ccc(C)c(S(=O)(=O)NCc3ccc(Br)cc3)c2)on1	0	-7	-3	/	5	3
Cc1cc(C)cc(NC(=O)N2CCC(N3CCCCC3)CC2)c1	1	-6	-2	-6%	15	0
COc1cccc(NC(=O)CSc2nccn2C2CCCC2)c1	0	-13	0	-1%	-2	2
O=Cc1ccc(N2CCCC2)o1	0	1	0	-1%	-1	1
CC(=O)c1c(C)n(-c2ccc(Cl)cc2)c2ccc(O)cc12	0	-5	0	/	39*	3
CCN(Cc1ccccc1)S(=O)(=O)c1ccc(C(=O)N(CCCN(C)C)c2nc3cc4c(cc3s2)OCO4)cc1	0	-66*	-9	/	1	9
O=C(CCCN1C(=O)c2ccccc2C1=O)Oc1ccc(F)cc1	0	-32*	-6	0%	1	0
CC1CCN(S(=O)(=O)c2ccc3c(c2)N(CC(=O)N(C)Cc2ccccc2)C(=O)CO3)CC1	0	-9	-5	10%	-8	3
CN(C)Cc1c(O)ccc2c(-c3ccccc3)cc(=O)oc12	0	2	0	-1%	0	9
O=C(O)c1cc(N/N=C/c2ccncc2)ccc1Cl	1	0	-2	1%	1	1
Cn1nc(-c2ccc(C(=O)Nc3cccc(Cl)c3)cc2)c2ccccc2c1=O	0	-37*	-6	6%	-4	0
Cc1ccc(C(=O)NCC(=O)OCC(=O)c2ccc(C)c([N+](=O)[O-])c2)cc1	-2	-46*	-24	-1%	-6	1
COCCNCCOc1ccccc1-c1ccccc1	0	-31*	-7	-1%	10	17
O=C(O)C1CC[C@@](C(=O)O)(c2ccccc2)c2ccccc21 (some centres undefined)	/	/	/	-1%	/	/
Cc1cc2c(cc1S(=O)(=O)Nc1cccc(Cl)c1C)OCCN2C	0	0	3	0%	0	0
COC(=O)/C=C1\SC(=Nc2ccc(Cl)c(Cl)c2)NC1=O	0	10	0	0%	1	2
Cc1ccc(N2C(S)=C(C#N)C(=O)NC2c2ccco2)cc1 (centres undefined)	0	-47*	-6	3%	1	2
CCN(CC)CCCC(C)n1c(-c2ccccc2)nc2c(N3CCOCC3)nc(C)nc21 (centres undefined)	/	/	/	1%	/	/
CCOc1ccc(NC(=O)COc2ccc(S(=O)(=O)NC3CCCCC3)cc2)cc1	-1	1	-5	3%	-4	-1
Cc1sc(-c2cc3ccccc3oc2=O)nc1-c1ccc(Cl)cc1	0	-4	0	0%	1	5
Cn1c(=NC(=O)C2CC2)sc2cccc(F)c21	0	-41*	-6	0%	1	3
O=C(/C=C/c1ccc(Cl)cc1Cl)Nc1cccc(S(=O)(=O)NC2=NCCC2)c1	1	-31*	-8	-1%	12	8
Cc1ccc(C)c(-n2cc(-c3ccccc3)nc2SCC(=O)Nc2ccccc2)c1	0	-3	1	-1%	-6	5
SMILES	TRHR ag	D1 antagonist	D1 potentiator	Epigenetic reg	TRHR enhancer	D1 agonist
CCSc1nnc(NC(=O)c2cccc(S(=O)(=O)N(C)c3ccc(C)cc3)c2)s1	0	-54*	-7	0%	-3	3
CCOc1ccc(N2CC(C(=O)Nc3ccccn3)CC2=O)cc1 (centres undefined)	0	-36*	-9	4%	-2	-1
Cc1ccc(S(=O)(=O)N2CCC(C(=O)Nc3ccc(C)c(Cl)c3)CC2)cc1	-1	-39*	-5	1%	6	14
Cc1c(Cl)cccc1NC(=O)N1CCC(CN2CCOCC2)CC1	0	-71*	-6	0%	-18	-1
CC(C)(C)c1ccc(/C=C/C(=O)Nc2ccc(S(N)(=O)=O)cc2)cc1	-1	-14	-2	7%	8	33*
Cc1ccc(S(=O)(=O)NCC(=O)NCCc2c[nH]c3ccccc23)cc1C	-1	-1	-3	/	34*	0
O=C1CC(c2c[nH]c3ccccc23)C(=O)N1c1ccccc1 (centres undefined)	0	-34*	-6	0%	3	-1
O=C(Nc1ccc(Br)cc1F)C1CCN(c2nc3ccccc3[nH]2)CC1	1	-16	-3	-3%	0	7
O=C(NCCc1nnc2ccc(N3CCCCCC3)nn12)c1ccccc1	5	-31*	-12	/	-1	41*
CN(C)CCCN(C(=O)CCc1ccccc1)c1nc2ccc(F)cc2s1	4	-6	-7	-1%	0	32*
COc1cccc(CNC(=O)CSc2cc(C)[nH]c(=O)n2)c1	0	/	-1	1%	-11	-2
O=C(Nc1ccc(F)cc1)NC1CCCCCCC1	1	-35*	4	/	-4	12
Cc1ccc(Cl)cc1NC(=O)CCS(=O)(=O)c1ccc2c(c1)n(C)c(=O)c(=O)n2C	-1	-35*	0	-2%	24	2
Cc1c(C(=O)N(C)C2CCCCC2)sc2nc3ccc(N)cc3n12	/	/	/	2%	/	/
Cc1ccc(C)c(OCc2nnc(N)s2)c1	0	7	-7	-1%	35*	2
CC(C)c1ccccc1NC(=O)CSc1nnc(COc2ccccc2Cl)o1	-1	-9	-1	-3%	0	38*
C[C@@H](C(=O)NCc1ccccn1)[C@@H]1C[C@@]1(C)[C@@H](NC(=O)OCc1ccccc1)c1ccccc1	-1	-31*	2	-1%	-5	-2
Cc1cccn2c(=O)c(/C=C(\C#N)C(N)=O)c(Oc3ccccc3)nc12	0	1	3	0%	-4	1
COC(=O)c1ccc(NC(=O)CSc2ncc3c(n2)-c2cc(Cl)ccc2N(Cc2ccccc2)S3(=O)=O)cc1	1	-1	5	?	-12	1
CCOc1ccc(C(=O)Nc2cc(-c3cn4cccnc4n3)ccc2C)cc1OCC	-1	-10	0	1%	3	0
CCc1ccc(S(=O)(=O)c2nnn3c2nc(Nc2cccc(C)c2C)c2sccc23)cc1	0	-3	0	?	-2	1

Screening data (PubChem)
